# Compound activity deposited in PubChem BioAssay by National Center for Advancing Translational Sciences (NCATS).
# In the library only some 21% were active in any assay of this set; here they are far more common.
# Shiga toxin inh: inhibitors of Shiga toxin in Vero cells; Vero cells, Shiga toxin protein synthesis inhibition reporter; inhibition, % at 38.7 µM; 290,000 tested, 9.2% active; in the data active = inhibition mostly above about 28%, no sharp cut-off; inactive = mostly below about 43%; also: 0% is about no effect
# Pf growth 48h: P. falciparum growth inhibition at 48 hours (one generation) | 310,000 tested, 5.9% active | AID 504832 | Potency, µM (series often up to 28.7 µM), for the others: at the top dose activity change, negative = inhibition, hits mostly inhibitors | P. falciparum luciferase growth in erythrocytes, 48 h; also: potency is read from the fitted curve at half-maximal effect; % is scaled to controls: 0 for no effect and ±100 for the full control effect
#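 In quantitative HTS format, infected erythrocytes bearing luciferase-reporter parasites were treated for a single generation at 37 C. Luminescence after adding detection reagent served as the growth measure.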
# Pf growth 96h: P. falciparum growth inhibition at 96 hours; P. falciparum luciferase reporter growth, 96 h; Potency, µM (doses to about 28.7 µM), inactives show at the highest dose activity change, negative = inhibition, usual class: inhibitors; 320,000 tested, 6.9% active; also: potency is read from the fitted curve at half-maximal effect; % is scaled to controls: 0 for no effect and ±100 for the full control effect
#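 Parasite growth measured via integrated firefly luciferase reporter in P. falciparum. Infected erythrocytes at 2% hematocrit, 0.05% parasitemia final were treated 96 hours at 37 C under 5% CO2, and luminescence was read.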
# Cycloheximide cs: counter-screen for Shiga toxin inhibitors: cycloheximide protein synthesis inhibition | max response, % | 300,000 tested, 12% active | cell reporter, cycloheximide protein synthesis inhibition counterscreen | AID 2314; in the data active = max response mostly above about 13%, no sharp cut-off; inactive = mostly below about 14%; also: read at 38.3 µM for the half of the compounds with a filed dose; 0% is about no effect
# Active calls of the source: *; i = inactive; ? = inconclusive; . = no result shown; [ ] = remark or other dose. Unless noted, calls follow the shape of the dose curve; as a rule, active = well fitted inhibition curve with a large enough effect; inconclusive = small, poorly fitted or top-dose-only effect, or another doubt; inactive = no such curve, though single readings can be large or run the other way.
SMILES,Shiga toxin inh,Pf growth 48h,Pf growth 96h,Cycloheximide cs
CC1(C)CC(=O)C2=C(C1)Nc1ccccc1N=C2,85*,136%,?,50*
COc1ccc(Cc2nnc(-c3ccccc3)o2)cc1,43*,118%,12µM*,44*
CC(C)(C)c1ccc(S(=O)(=O)N(CCCN2CCOCC2)Cc2cccs2)cc1,10,?,12%,-4
O=C(Cc1cccs1)N/N=C\c1ccc([N+](=O)[O-])s1,33,?,74%,29
Cc1ccc(C(=O)N(CCC2=CCCCC2)c2c(N)n(Cc3ccccc3)c(=O)[nH]c2=O)o1,.,?,9%,.
COc1ccc(NC(=O)C2CC(=O)N(Cc3ccco3)C2)cc1Cl (stereo not given),.,-15%,26%,.
CC1CC=CC2C1C(=O)N(Cc1ccccc1)C2c1ccc(-c2ccc(F)cc2)cc1F (stereo not given),15,.,.,-4
COc1cc(C(CCN2CCCC2)c2c(OC)cc(OC)c3c(-c4ccccc4)cc(=O)oc23)cc(OC)c1OC (stereo not given),-14,2.3µM*,1.9µM*,-12
COc1ccc(OC)c(Cc2nnc(CCC(=O)N3CCN(C4CCCC4)CC3)o2)c1,99*,4%,-11%,40*
CCn1c(=O)c(CCC(=O)N2CCN(c3ccccn3)CC2)c(C)c2c(C)nn(-c3ccccc3)c21,-12,?,?,-1
C/C(N)=C(/C#N)C(=O)CSc1nnc(Nc2cccc(C)c2C)s1,40*,?,17%,22*
CCOC(=O)C1CCN(C(=O)Nc2ccc3c(c2)nc(C)n3C)CC1,53*,348%,?,49*
COc1cc(C2/C(=C(\O)c3ccc4c(c3)OCCO4)C(=O)C(=O)N2Cc2ccco2)cc(OC)c1OC (stereo not given),-12,-3%,?,1
CCOC(=O)N/N=C/C=C/c1ccccc1[N+](=O)[O-],73*,0%,?,22*
CCO[C@@H]1OC(C(=O)N2CCOCC2)=C[C@H](C2CCCCC2)[C@H]1CCCO,16,-8%,3%,-1
CCOC(=O)Nc1cccc(C(=O)O)c1,31*,23%,.,14*
COc1ccc(C(=O)Nc2cccc(C(=O)O)c2)cc1S(=O)(=O)N1CCCC1,-9,119%,1%,-3
COc1ccc(S(=O)(=O)N2CCCC(C(=O)NCc3ccc4c(c3)OCO4)C2)cc1 (stereo not given),-6,2.1µM*,-23%,-10
O=C(COC(=O)c1ccc(O)cc1O)Nc1nnc(-c2ccccc2)o1,.,3%,8%,.
COC(=O)CSc1nnc(-c2cnccn2)n1C,2,-15%,.,-6
COc1ccccc1N1CCN(CCCCN2C(=O)C3CCCCN3C2=O)CC1 (stereo not given),.,-6%,8.3µM*,-1
CN1/C(=C\C=C2/C(=O)Oc3ccccc3C2=O)C(C)(C)c2ccccc21,40*,12µM*,?,39*
Cc1ccccc1NS(=O)(=O)c1cc(C(=O)NCCC2=CCCCC2)ccc1Cl,3,?,?,1
COc1ccccc1CCNC(=O)C(=O)NCC1OCCCN1S(=O)(=O)c1ccc(F)cc1C (stereo not given),-4,-28%,?,-2
Cc1cccc(C(=O)OCC(=O)N2CCCC2=O)c1[N+](=O)[O-],.,32%,30%,.
SMILES,Shiga toxin inh,Pf growth 48h,Pf growth 96h,Cycloheximide cs
CCn1c(SCC(=O)c2ccccc2)nnc1-c1cnccn1,107*,61%,7%,52*
O=C(Cc1ccccc1F)Nc1nc(-c2cccnc2)cs1,17,?,-7%,8
COc1cccc(C(=O)Nc2ccc(S(=O)(=O)N3CCCCC3)cc2)c1OC,7,12µM*,5.2µM*,-2
COc1ccc(OC)c(CN2CCN(C(=O)c3cc(S(=O)(=O)Nc4ccccc4OC)ccc3C)CC2)c1,-11,?,3.3µM*,-2
CN(C)Cc1c(C(=O)N/N=C/CCc2ccccc2)nnn1-c1nonc1N,15,9%,3%,8
COc1ccccc1OCCNC(=O)c1cc(C2CC2)nc2c1cnn2C(C)C,.,?,10µM*,.
O=C(O)c1ccc(S(=O)(=O)N[C@@H](Cc2ccc(O)cc2)C(=O)O)cc1,-7,12%,3%,-9
Cn1cccc1/C=N/NC(=O)c1cccc(OC(F)(F)C(F)F)c1,63*,41%,41%,30*
Cc1ccc(Nc2nc(NCC3CCCO3)nc(N)c2[N+](=O)[O-])cc1 (stereo not given),-6,-28%,12µM*,1
CC(=O)Nc1ccc(NC(=O)Cn2cnc3c(cnn3C(C)(C)C)c2=O)cc1,7,75%,19%,2
CS(=O)(=O)c1ccc2nc(NC(=O)c3cccs3)sc2c1,9,41%,146%,-2
O=C(O)CCC(=O)Nc1ccccc1Oc1ccccc1,-8,4%,-4%,-1
COc1cccc(C(=O)Nc2ccc(NC(C)=O)cc2)c1,62,.,58%,28*
CC[C@H](C)[C@H](NC(=O)[C@H](CO)NC(=O)[C@H](CC(C)C)NC(=O)[C@H](CO)NC(=O)[C@@H]1CCCN1C(=O)[C@H](CC(N)=O)NC(=O)[C@@H](N)CC(=O)O)C(=O)N[C@@H](CC(=O)O)C(=O)N[C@@H](CC(C)C)C(=O)N[C@H](C(=O)N[C@@H](Cc1ccccc1)C(=O)N[C@@H](Cc1cnc[nH]1)C(=O)N[C@@H](CC(C)C)C(=O)N[C@@H](CC(C)C)C(=O)N[C@@H](CCCNC(=N)N)C(=O)N[C@H](C(=O)N[C@@H](CC(C)C)C(=O)N[C@@H](CC(C)C)C(=O)N[C@@H](CCC(=O)O)C(=O)N[C@@H](CC(C)C)C(=O)N[C@@H](C)C(=O)N[C@@H](CCCNC(=N)N)C(=O)N[C@H](C(=O)N[C@@H](CCC(N)=O)C(=O)N[C@@H](CO)C(=O)N[C@@H](CCC(N)=O)C(=O)N[C@@H](CCCNC(=N)N)C(=O)N[C@@H](CCC(=O)O)C(=O)N[C@@H](CCCNC(=N)N)C(=O)N[C@@H](C)C(=O)N[C@@H](CCC(=O)O)C(=O)N[C@@H](CCC(N)=O)C(=O)N[C@@H](CC(N)=O)C(=O)N[C@@H](CCCNC(=N)N)C(=O)N[C@H](C(=O)N[C@H](C(=O)N[C@@H](Cc1ccccc1)C(=O)N[C@@H](CC(=O)O)C(=O)N[C@@H](CO)C(=O)N[C@H](C(N)=O)C(C)C)[C@@H](C)CC)[C@@H](C)CC)[C@@H](C)O)[C@@H](C)O)[C@@H](C)O,17*,.,.,-7
Cc1cccc(Nc2ncnc3ccc(Br)cc23)c1,-15,?,0%,-2
O=C(CCC(=O)N1CCOc2ccc(Cl)cc21)NCc1ccccc1,-2,-14%,12µM*,-3
CN(Cc1ccccc1)C(=O)CC(c1ccccc1)c1cc(Cl)ccc1O (stereo not given),-14,?,10µM*,-1
COc1ccccc1OCC(=O)Nc1nnc(C2CCCC2)s1,15,1%,-2%,15*
O=C1c2ccccc2C(=O)N1CSc1nnc(Nc2ccccc2F)s1,30,53%,15%,22*
CCN(CC)S(=O)(=O)c1cccc(C(=O)N/N=C/c2ccc(N3CCOCC3)cc2)c1,-5,-21%,29%,8
O=C(CS(=O)(=O)c1cn(CC(=O)N2CCCC2)c2ccccc12)Nc1ccccc1F,1,-19%,?,3
COc1ccc(N2CCN(C(=O)c3ccc(NS(=O)(=O)c4cccc(F)c4)cc3)CC2)cc1,12,-22%,?,11*
COc1ccccc1OCCOC(=O)Nc1ccccc1,26*,31%,8.3µM*,13*
CCOC(=O)COc1ccc2c(c1)c(C(C)=O)c(C)n2-c1ccc(OC)cc1,145*,-16%[0.00184 µM],2%,63
O=C(Cc1ccc(F)cc1)Nc1ccc2[nH]ncc2c1,.,13%,31%,1
SMILES,Shiga toxin inh,Pf growth 48h,Pf growth 96h,Cycloheximide cs
COc1ccc(C2OC(=O)CC2C(=O)NCc2ccc(C)cc2)cc1OC (stereo not given),-8,-23%,9.3µM*,-3
CC(=O)N(Cc1ccccc1)c1nc(-c2ccccc2)cs1,-2,-7%,15%,2
C=CCSc1nc2ccccc2n1S(=O)(=O)c1ccc(C)cc1,19,20%,29%,21*
Cc1ccc(C(=O)CSc2ccccn2)cc1,113*,183%,.,46*
O=c1oc(-c2ccc([N+](=O)[O-])cc2)nc2ccc(O)cc12,3,21%[5.75 µM],22%,17
CC(C)n1c(SCC(=O)Nc2ccccc2)nc2c1c(=O)n(C)c(=O)n2C,-3,12µM*,?,-1
CCOC(=O)c1ccc(Nc2ncnc3ccccc23)cc1,48,2%,288%,46*
C/C(=N\NC(=O)c1c(Br)c(C)nn1C)c1cccc(NC(=O)c2ccccc2F)c1,66*,22%,13%,21*
CC(CNC(=O)Cn1ccc(N)nc1=O)c1ccccc1 (stereo not given),.,9%,-2%,.
C#C[C@]1(O)CC[C@@H]2[C@H]3CCC4=CC(=O)CC[C@H]4[C@H]3C(=C)C[C@@]21CC,.,-49%,-89%,.
